# MenB inh: inhibitors of Mycobacterium tuberculosis MenB enzyme; P9WNP5; MenB enzyme assay, absorbance read-out; actives 0.43% (n = 100,000); inhibition, % (test concentration not listed); in the data active means inhibition above about 21%, passing the limit was not always enough
# Target sequence (P9WNP5 whole entry, looked up): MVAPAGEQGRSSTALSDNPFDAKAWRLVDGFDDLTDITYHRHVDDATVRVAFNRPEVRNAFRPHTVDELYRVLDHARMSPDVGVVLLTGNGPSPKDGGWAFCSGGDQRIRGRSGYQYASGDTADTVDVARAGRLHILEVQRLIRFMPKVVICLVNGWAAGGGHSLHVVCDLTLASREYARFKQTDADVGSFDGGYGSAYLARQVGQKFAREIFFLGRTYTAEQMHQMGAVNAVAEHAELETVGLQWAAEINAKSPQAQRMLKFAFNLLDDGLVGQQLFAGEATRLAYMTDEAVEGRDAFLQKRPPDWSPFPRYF
# AID504770: E. coli YBA685 growth inhibition, screen for V. cholerae RctB inhibitors; E. coli YBA685 rctB-dependent plasmid, OD600 growth, 3 h; stronger effect = lower value; z-score (no concentration beside the values); actives 0.27% (n = 130,000); in the data active means z-score below about -2, passing the limit was not always enough
# Mtb MbtI inh: MbtI salicylate synthase inhibition; P9WFX0; purified MbtI enzyme, fluorescence intensity read-out; inhibition, % (no concentration beside the values); actives 0.89% (n = 100,000); AID 493033; in the data active means inhibition mostly above about 56%, no sharp cut-off; inactive means mostly below about 77%
# Polio RdRp inh: inhibitors of poliovirus RNA polymerase binding and polymerization; % elongation, % (compound at 16.7 µg/mL); poliovirus polymerase elongation, fluorescence polarization; stronger effect = lower value; actives 0.66% (n = 150,000); P03300; AID 588519; in the data active means % elongation below about 90%
# Active calls of the source: *; nt = no result shown. Rows were chosen to be rich in hits. Some 1.4% of all compounds tested hit in one or more screens of this group.
SMILES,MenB inh,AID504770,Mtb MbtI inh,Polio RdRp inh
Cc1c(OCC(=O)O)ccc2c(-c3ccccc3)cc(=O)oc12,10.0,0.45,nt,104.0
CN(C)Cc1nc2ccccc2c(=O)n1CC#N,9.0,1.25,4.9,113.0
Cc1noc(C)c1CSc1ccccc1C(=O)NC(C)c1ccc(-n2ccnc2)cc1 (stereo not drawn),4.8,-0.25,99.2*,98.0
CCOc1ccc(CCNC(=O)Nc2cn(C)c(=O)c3ccccc23)cc1OCC,-12.2,-0.15,-7.2,101.0
Cn1cc(P(=S)(N2CCOCC2)N2CCOCC2)cc1P(=S)(N1CCOCC1)N1CCOCC1,-29.0,1.7,23.4,100.0
COCCNC(=S)c1ccc(N(C)C)cc1,-51.9,-0.35,61.6*,101.0
CN(C(=O)CSc1nc2ncccc2[nH]1)C1CCCCC1,-15.1,0.45,12.1,100.0
O=C(NC1CCS(=O)(=O)C1)c1cc(-c2ccc(Cl)cc2)oc1C(F)(F)F (stereo not drawn),nt,4.35,nt,nt
Cc1ccc(Cl)cc1NC(=O)C1=NCCN1,-48.9,0.05,-0.4,73.0*
Cc1ccc(C(=O)CSc2cccc[n+]2[O-])cc1,nt,1.9,69.3*,100.0
COc1ccccc1Nc1nn(CN2CCCCC2C)c(=S)s1 (stereo not drawn),-28.1,-0.05,100.0*,94.0
CC(C)(C)c1cc(CCC#N)cc(C(C)(C)C)c1O,-7.4,0.15,-3.5,105.0
Cc1sc2cc(-[n+]3ccc(O)cc3)ccc2[n+]1-c1ccccc1,nt,0.9,94.8*,100.0
C=C1c2c(Cl)ccc(O)c2C(O)=C2C(=O)[C@]3(O)C(O)=C(C(N)=O)C(=O)[C@@H](N(C)C)[C@@H]3[C@@H](O)[C@H]12,4.0,-4.25*,-54.5,102.0
C=C1c2cccc(O)c2C(O)=C2C(=O)[C@]3(O)C(O)=C(C(N)=O)C(=O)[C@@H](N(C)C)[C@@H]3[C@@H](O)[C@H]12,5.2,-3.35*,-1.2,100.0
Cc1c(C(=O)NC(=S)Nc2ccc(C(=O)OC(C)C)cc2)oc2ccccc12,-23.2,0.4,5.3,101.0
c1ccc(N=c2[n-][n+](-c3ccccc3)cn2-c2ccccc2)cc1,-37.6,1.75,nt,85.0*
Cc1cccc(NC(=O)CSc2ncnc3c2oc2ccccc23)c1C,nt,-0.85,nt,nt
COC(=O)c1c(C)[nH]c(C(=O)C(C)OC(=O)c2cc(S(=O)(=O)N3CCOCC3)ccc2F)c1C (stereo not drawn),-34.0,0.3,-13.9,106.0
O=c1[nH]c(CN2CCN(Cc3ccccc3)CC2)nc2ccccc12,4.3,0.4,-4.2,104.0
O=C(O)Cn1cc(C=C2C(=O)NC(=O)NC2=O)c2ccccc21,-248.8,-0.25,nt,111.0
CCOc1ccc(-n2c(N)c(C(=O)N3CCN(C)CC3)sc2=S)cc1,-42.5,0.45,-0.1,99.0
COc1cccc(C2CC(=O)NC(SC)=C2C#N)c1 (stereo not drawn),-12.7,-0.75,-7.8,104.0
Cc1ccc(NC(=O)Nc2cn(C)c(=O)c3ccccc23)c(Cl)c1,nt,nt,nt,80.0*
CC1=CC(=O)C(N(C)c2ccccc2)=CC1=O,nt,-0.95,84.6*,103.0
SMILES,MenB inh,AID504770,Mtb MbtI inh,Polio RdRp inh
CN1CCN(C(c2ccccn2)c2c(-c3ccccc3)n(O)c3ccccc23)CC1 (stereo not drawn),-9.2,-0.15,22.4,88.0*
Cc1cc(C)c(O)c(N)c1,7.1,0.4,101.0*,105.0
CCC(=O)n1nc(-c2ccco2)nc1SCc1ccccc1,-5.8,-1.25,-10.3,101.0
C=CCn1c(SC)nc2c1c(=O)[nH]c(=O)n2C,-28.3,0.55,96.3*,99.0
Cn1c(=O)c2ncnnc2n(C)c1=O,-22.2,-2.3*,-2.6,63.0*
Cc1cccc(-n2c(-c3ccco3)nc3ccccc3c2=O)c1,-4.8,-0.3,59.0*,104.0
Cc1ccc(CSc2nc3cc(C(=O)NC4CCCC4)ccc3c(=O)n2Cc2ccccc2)cc1,nt,nt,nt,104.0
O=C1CCN(c2cc(Nc3cccc(F)c3)c3c4c(onc24)-c2ccccc2C3=O)CC1,-38.2,0.55,0.8,107.0
Oc1[nH]c2ccc(Br)cc2c1N=NC(=S)NCC1CCCO1 (stereo not drawn),-11.3,0,31.0,90.0*
Oc1ccccc1C(=S)N1CCN(C(=S)c2ccccc2O)CC1,-45.7,-0.45,93.7*,101.0
CCN1CCN(CCCNC(=O)c2cc3cc4ccc(Cl)cc4nc3o2)CC1,-14.0,-2.3*,81.5,102.0
Cc1ccc2nc(NC(=O)CSc3nccn3-c3ccccc3)sc2c1,nt,2.85,nt,nt
CC(C)(C)Nc1nc2c(s1)CCCC2,8.8,-0.75,78.1*,101.0
CC(=O)Oc1ccc(-c2ccccc2)cc1,8.5,0.15,-0.1,104.0
N#C/C(C(=O)N1CCCCC1)=C(/S)Nc1ccccc1,-17.1,0.3,70.9*,99.0
CCc1ccc(C(=O)Nc2nncs2)cc1,12.8,0.55,8.8,100.0
CCOC(=O)c1cc(-c2ccco2)nn1-c1ccc(C)cc1C,-17.1,0,6.8,118.0
CCNc1nc(C)nc2sc(CC)cc12,31.7*,-0.15,nt,103.0
CC(C)(C)c1cc(SCCC#N)cc(C(C)(C)C)c1O,-13.4,-2.2*,-2.2,105.0
O=c1cc(-c2ccccc2)sc(=O)[nH]1,4.8,-0.1,nt,108.0
Cc1cc(C)cc(OCc2cc(=O)n3c4c(sc3n2)CCCC4)c1,nt,nt,nt,78.0*
COC(=O)C1=C(N)CCCC1,nt,-0.45,nt,nt
COc1cccc(C2CC(=O)Nc3c2c(=O)n(C)c2ncnn32)c1OC (stereo not drawn),nt,nt,nt,101.0
Cc1cc(NC(=S)N(C)C)ccc1Br,-5.2,1.95,96.2*,97.0
O=C1CSCC(=O)N1c1ccc(Cl)cc1,11.4,-0.7,4.0,93.0
SMILES,MenB inh,AID504770,Mtb MbtI inh,Polio RdRp inh
Cc1ccc(S(=O)(=O)N(C)c2ccccc2)cc1,-24.1,-0.5,11.4,101.0
CSC1=NC(C)(C)Cc2c(C)cccc21,0.2,-0.65,nt,90.0*
CC1Sc2ccc(C(=O)NCc3ccccn3)cc2NC1=O (stereo not drawn),-42.0,-0.6,86.8*,87.0*
Cc1cccc(C)c1OCc1nc2c3cnn(-c4ccccc4Br)c3ncn2n1,nt,nt,nt,111.0
Nc1c(-c2ccccc2)nc2sccn12,80.8*,1.8,88.1*,94.0
CCCCC1CCC(C(=O)O)CC1 (stereo not drawn),nt,-0.5,-7.0,101.0
C=CCNC(=O)c1cc(-c2ccc(OC)cc2)on1,-9.4,-0.2,-10.7,101.0
O=C1NNC(=S)C1C1CC1 (stereo not drawn),17.2,-0.15,82.8*,99.0
Cc1ccc(N(O)S(=O)(=O)c2ccc(C)cc2)cc1,18.5,-0.95,64.9*,107.0
CC(C)[N+]1(C)C2CCC1CC(OC(=O)C(CO)c1ccccc1)C2 (stereo not drawn),-1.4,nt,-9.6,99.0
O=C(c1ccc(N2CCCc3ccccc32)s1)N1CCCC1,-23.2,-2.2*,127.0,100.0
COC(=O)C1=C(C)N(Cc2ccc(C)cc2)C(=O)/C1=C\c1ccccc1O,-52.5,0.2,-3.5,102.0
S=C(NC1CCCCC1)C(=S)NC1CCCCC1,10.1,2.15,37.1,82.0*
COC(=O)COc1ccc(=O)n(-c2ccccc2)n1,nt,-0.8,-2.0,nt
C/C(=N\NC(=S)NC1CCCCC1)c1ccc(O)cc1,-5.5,-0.1,90.3*,92.0
